# From PubChem BioAssay
# Target: Calmodulin-1 (Homo sapiens) (UniProt P0DP23)
# Experiment: small molecules binding calmodulin-1 with EGTA – biochemical, small-molecule microarray, Cy5-labelled CALM1, profiling panel (AID 1111);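 further: labelled calmodulin applied in Tris saline Tween buffer holding calcium plus EGTA and DTT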
# Settings: Cy5-CALM1 binding fluorescence, higher = more signal
row,SMILES,composite z-score
1,O=C1O[C@@H](c2ccccc2)[C@@H](c2ccccc2)N2[C@@H](c3ccccc3OCCO)[C@]3(C(=O)Nc4ccccc43)[C@@H](C(=O)Nc3nc4ccccc4s3)[C@H]12,1.41
2,O=C1NC(=O)C2C1C=CC(C(O)c1cc(C(F)(F)F)cc(C(F)(F)F)c1)N2Nc1ccccn1 (stereo not given),-0.0336
3,O=C(N1CCCCC1)[C@]1(Cc2ccccc2)N=C(c2ccc(OCCCO)cc2)O[C@@H]1c1ccccc1,1.48
4,CC(C)c1ccc(NN2C(C(O)c3ccc(B(O)O)cc3)C=CC3C(=O)N(c4ccccc4)C(=O)C32)cc1 (stereo not given),2.02
5,NC(=O)NCC#Cc1ccc2c(c1)[C@]1(C(=O)N2)[C@H](c2ccc(O)cc2)N2[C@H](c3ccccc3)[C@H](c3ccccc3)OC(=O)[C@H]2[C@@H]1C(=O)O,0.342
6,Cc1ccccc1C(O)C1C=CC2C(=O)N(c3ccccc3)C(=O)C2N1Nc1ccc(C(C)C)cc1 (stereo not given),1.22
7,COc1ccc(CCNC(=O)[C@@H]2c3ccccc3C(=O)N(Cc3ccccc3Cl)[C@H]2c2ccc(CO)cc2)cc1,-0.0739
8,O=C(NC1CC1)[C@@H]1c2ccccc2C(=O)N(Cc2ccccc2Cl)[C@H]1c1ccc(CO)cc1,1.08
9,Cc1nc2cc(Br)ccc2c(=O)o1,0.66
10,CCN(CC)c1ccc(N2CC=CC34O[C@@H]5C=CCCOC(=O)C5[C@H]3C(=O)N(CCCCCCO)[C@@H]4C2=O)cc1 (stereo not given in full),-0.235

# Target: Calmodulin-1 (Homo sapiens) (UniProt P0DP23)
# Experiment: small molecules binding Ca-loaded calmodulin-1 – biochemical, small-molecule microarray, Cy5-labelled CALM1, plus calcium, artefact control for SMM control-protein annotation, profiling panel (AID 1112);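 further: score merges spot fluorescence with signal to noise from triplicate slides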
# Settings: Cy5-CALM1 binding fluorescence, higher = more signal
row,SMILES,composite z-score
1,CC(CO)N1C(=O)[C@@H]2C3C(=O)OCCC/C=C\[C@H]3OC23C=CCN(C(C)(C)C)C(=O)[C@@H]13 (stereo not given in full),-0.769
2,CN1C(=O)C2C=CC(C(O)c3ccccc3)N(N(c3ccccc3)c3ccccc3)C2C1=O (stereo not given),-0.717
3,C=CCOC(=O)[C@H]1[C@@H]2C(=O)O[C@@H](c3ccccc3)[C@@H](c3ccccc3)N2[C@@H](c2ccc(OCCOC(=O)[C@@H]3C[C@@H]4C(=O)N[C@@H](CCCCNC(C)=O)C(=O)N4[C@@H]3c3ccc(O)cc3)cc2)[C@]12C(=O)Nc1ccccc12,0.365
4,C[C@H]1C2[C@H](Cc3ccccc3)NC(=O)[C@]23C(=O)N[C@H](Cc2ccccc2)C(=O)N2CCC[C@H]2C(=O)NC/C=C\C/C=C/C3[C@@H]2O[C@]12C (stereo not given in full),-0.863
5,CC(C)C(O)C1C=CC2C(=O)NC(=O)C2N1Nc1ccc(Cl)cc1Cl (stereo not given),1.23
6,COC(=O)C(CC#Cc1ccc2c(c1)[C@]1(C(=O)N2)[C@H](C(=O)Nc2nc3ccccc3s2)[C@H]2C(=O)O[C@H](c3ccccc3)[C@H](c3ccccc3)N2[C@@H]1c1ccc(O)cc1)C(=O)OC,0.255
7,CC(C)C(O)C1C=CC2C(=O)N(c3ccccc3)C(=O)C2N1Nc1ccc([N+](=O)[O-])cc1 (stereo not given),0.308
8,CC(C)C[C@@H]1NC(=O)[C@@H]2C[C@H](C(=O)NCc3ccc(F)cc3)[C@H](c3cccc(OCCO)c3)N2C1=O,0.0115
9,CCCC[C@H]1OB(O)C[C@H]2C1=C(COC)C[C@H]1C(=O)N(C)C(=O)[C@H]12,-0.596
10,COCCOC(=O)N1C(=O)[C@@]2(c3cc(C#Cc4ccc(OC)cc4)ccc31)[C@H](c1ccccc1OCCO)N1[C@H](c3ccccc3)[C@H](c3ccccc3)OC(=O)[C@H]1[C@@H]2C(=O)NC[C@H](O)c1ccccc1,0.427
11,CCOC(=O)C[C@H]1[C@H](OC(=O)c2ccc(C(=O)c3ccccc3)cc2)[C@@H](NC(=O)c2ccccc2)c2cc(OCCCO)ccc2N1C(=O)c1ccc2ccccc2n1,0.506
12,O=C(c1ccccc1)N1C(=O)[C@@]2(Cc3ccccc31)N=C(c1ccc(OCCCO)cc1)O[C@H]2c1ccccc1,-0.502
13,Cc1ccc(N2C(=O)c3ccccc3[C@@H](C(=O)NC3CC3)[C@@H]2c2ccc(CO)cc2)nc1,-1.25
14,[N-]=[N+]=Nc1ccccc1[C@@H]1OC(c2ccc(OCCCO)cc2)=N[C@]1(CCS(=O)(=O)c1ccccc1)C(N)=O,0.629
15,COC(=O)C(CC#Cc1ccc2c(c1)[C@]1(C(=O)N2)[C@H](C(=O)Nc2nc3ccccc3s2)[C@H]2C(=O)O[C@H](c3ccccc3)[C@H](c3ccccc3)N2[C@@H]1c1ccccc1OCCO)C(=O)OC,0.504
16,CCOC(=O)C[C@H]1[C@H](OC(=O)c2ccc(C(=O)c3ccccc3)cc2)[C@@H](NC(=O)CC(C)C)c2cc(OCCCO)ccc2N1C(=O)c1ccc2ccccc2n1,-0.297
17,C=CC[C@]1(C(=O)NCc2ccccc2)N=C(c2ccc(OCCCO)cc2)O[C@H]1c1ccccc1N=[N+]=[N-],0.901
18,OCCCC1=CC(c2cccs2)N(Cc2cc3c(cc2Br)OCO3)CC1 (stereo not given),-0.16

row,SMILES,composite z-score
1,COc1ccc(C#Cc2ccc3c(c2)[C@]2(C(=O)N3)[C@H](C(=O)Nc3nc4ccccc4s3)[C@H]3C(=O)O[C@H](c4ccccc4)[C@H](c4ccccc4)N3[C@@H]2c2ccc(O)cc2)cc1,0.782
2,NC(=O)[C@@H]1[C@H]2C(=O)O[C@H](c3ccccc3)[C@H](c3ccccc3)N2[C@H](c2ccc(O)cc2)[C@@]12C(=O)Nc1ccccc12,-0.127
3,CCCCC(CC)C(O)C1C=CC2C(=O)N(Cc3ccccc3)C(=O)C2N1n1cnnc1 (stereo not given),-0.658
4,O=C1O[C@H](c2ccccc2)[C@H](c2ccccc2)N2[C@H]1[C@@H](C(=O)N1CCCCCCC1)[C@]1(C(=O)Nc3ccc(C#CCCO)cc31)[C@H]2c1ccccc1OCCO,1.73
5,C=CCNC(=O)[C@H]1[C@@H]2C(=O)O[C@@H](c3ccccc3)[C@@H](c3ccccc3)N2[C@@H](c2ccccc2OCCO)[C@]12C(=O)Nc1ccc(C#CCCO)cc12,-0.09
6,COc1ccc(C#Cc2ccc3c(c2)[C@]2(C(=O)N3)[C@H](c3ccccc3OCCO)N3[C@H](c4ccccc4)[C@H](c4ccccc4)OC(=O)[C@H]3[C@@H]2C(=O)Nc2nc3ccccc3s2)cc1,-0.104
7,CN1C(=O)C2C=CC(C(O)C3CC=CCC3)N(N(c3ccccc3)c3ccccc3)C2C1=O (stereo not given),-0.75
8,O=C1O[C@@H](c2ccccc2)[C@@H](c2ccccc2)N2[C@@H](c3ccccc3OCCO)[C@]3(C(=O)Nc4ccccc43)[C@@H](C(=O)Nc3nc4ccccc4s3)[C@H]12,0.494
9,O=C1NC(=O)C2C1C=CC(C(O)c1cc(C(F)(F)F)cc(C(F)(F)F)c1)N2Nc1ccccn1 (stereo not given),-0.531
10,O=C(N1CCCCC1)[C@]1(Cc2ccccc2)N=C(c2ccc(OCCCO)cc2)O[C@@H]1c1ccccc1,0.516
11,CC(C)c1ccc(NN2C(C(O)c3ccc(B(O)O)cc3)C=CC3C(=O)N(c4ccccc4)C(=O)C32)cc1 (stereo not given),1.08
12,NC(=O)NCC#Cc1ccc2c(c1)[C@]1(C(=O)N2)[C@H](c2ccc(O)cc2)N2[C@H](c3ccccc3)[C@H](c3ccccc3)OC(=O)[C@H]2[C@@H]1C(=O)O,0.521
13,Cc1ccccc1C(O)C1C=CC2C(=O)N(c3ccccc3)C(=O)C2N1Nc1ccc(C(C)C)cc1 (stereo not given),0.618
14,COc1ccc(CCNC(=O)[C@@H]2c3ccccc3C(=O)N(Cc3ccccc3Cl)[C@H]2c2ccc(CO)cc2)cc1,-0.0544
15,O=C(NC1CC1)[C@@H]1c2ccccc2C(=O)N(Cc2ccccc2Cl)[C@H]1c1ccc(CO)cc1,0.287
16,Cc1nc2cc(Br)ccc2c(=O)o1,0.202
17,CCN(CC)c1ccc(N2CC=CC34O[C@@H]5C=CCCOC(=O)C5[C@H]3C(=O)N(CCCCCCO)[C@@H]4C2=O)cc1 (stereo not given in full),0.307
